Screening results: PubChem, Sanford-Burnham Center for Chemical Genomics
Rows were chosen to be rich in hits. Some 4% of all compounds tested hit in one or more screens of this group.
KKLEB cytotox: CF airway cell cytotoxicity counter-screen | KKLEB CF airway cells viability, ATPlite luminescence, overnight; active compounds read low; cells stimulated with P. aeruginosa culture filtrate | activity change (cytotoxicity), % at 5 µM | actives 0.36% (n = 360,000);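 active = corrected activity change at or below -50% at 5 µM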
TWEAK-Fn14 inh: inhibitors of TWEAK-Fn14 interaction signaling; TWEAK-stimulated Fn14 reporter cells, luciferase luminescence, 8 h; inhibition, % at 10 µM; actives 2% (n = 360,000); in the data active = inhibition above about 50%
CF NFkB inh: blocks PAF-induced NF-kB reporter in cystic fibrosis cells; KKLEB NF-kB-GFP reporter, GFP fluorescence overnight; inhibition, % at 5 µM; actives 0.86% (n = 360,000);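 active = at least 50% inhibition at 5 µM, scaled per plate between neutral and stimulator controls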;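 also: PAF is a Pseudomonas aeruginosa culture filtrate used as stimulus; plate controls were PAF-stimulated DMSO wells for no effect and unstimulated DMSO wells for full effect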
TROY NFkB inh: inhibitors of TROY-dependent NF-kB signaling. actives 0.98% (n = 360,000). Q293 LMP1-TROYcd NF-kB luciferase reporter, 4 h. inhibition, % at 10 µM;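 active = compounds whose plate-normalised and pattern-corrected inhibition of the luciferase reporter signal at the single screening dose is 50% or more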
HIF-2a inh: inhibitors of HIF-2a | actives 0.72% (n = 360,000) | inhibition, % at 18.8 µM | 786-0 RCC cells HIF-2a reporter, luciferase luminescence, overnight;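 active = inhibition of the luminescence signal of 40% or more relative to plate controls, in a single-dose primary screen at 18.75 µM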
Peg3 promoter: reduces Peg3 promoter-driven luciferase expression in HeLa | HeLa PEG-Prom luciferase reporter, luminescence, overnight | inhibition, % at 20 µM | actives 1.7% (n = 360,000) | AID 588405;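 active = inhibition of at least 50% at 20 µM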
The depositor's hits bear a star; . = no result shown.

SMILES	KKLEB cytotox	TWEAK-Fn14 inh	CF NFkB inh	TROY NFkB inh	HIF-2a inh	Peg3 promoter
CCn1nc([N+](=O)[O-])c(C(C#N)c2nc3ccccc3n2C)c(Cl)c1=O (configuration not stated)	-17	69*	43	9	27	26
COc1ccc(NC(=O)c2cc3ccccn3n2)cc1	-3	63*	-29	-5	-94	-155
C[N+](C)(CCOc1ccccc1)Cc1ccccc1 (tested in a mixture with another compound)	8	19	-2	71*	14	0
Cc1cc(NC(=O)C(C)Oc2ccccc2)no1 (configuration not stated)	6	17	-3	5	-6	-8
CC1Cc2nc(SCC(=O)Nc3ccc4c(c3)OCCO4)n(C)c(=O)c2S1 (configuration not stated)	-5	42	-8	71*	-3	13
O=C(NC(=O)N1CCCC1)c1csnn1	4	-9	-8	7	13	6
CC1Sc2ccc(S(=O)(=O)N3CCC(C(=O)NCC(C)c4ccccc4)CC3)cc2NC1=O (configuration not stated)	-9	13	-14	21	3	6
FC(F)(F)c1nc(-c2ccncc2)ncc1-c1nnnn1-c1ccccc1	-17	5	8	-7	16	17
CNC(=O)C1Cc2ccccc2CN1S(=O)(=O)c1cccs1 (configuration not stated)	3	17	-10	-1	2	51*
COc1ccc(F)cc1-c1cc(C(=O)NC2CCCCC2)[nH]n1	2	-27	-12	-55	-152	-109
Cc1ccc(C(NC(=O)N2CCCCC2)=C(Cl)Cl)cc1F	6	11	5	8	0	53*
CC(=O)Nc1ccc(NC(=O)C2CC(=O)N(c3cccc(C)c3C)C2)cc1 (configuration not stated)	6	-5	4	6	8	3
COc1ccc(-c2csc(C(C)(NC(C)=O)c3ccccc3)n2)cc1 (configuration not stated)	1	3	6	-10	-1	0
COc1ccc(-c2cc(C(=O)N(C)CC(=O)Nc3ccccc3C(F)(F)F)c3ccccc3n2)cc1OC	-15	13	-7	-6	0	44
CC(=O)Oc1ccc2occ(-c3ccccc3)c2c1	7	54*	38	24	-106	-208
COc1cc(-c2cnc3c(NC=O)cc(-c4ccc(S(C)(=O)=O)cc4)cn23)cc(OC)c1OC	-11	-13	27	0	13	23
COc1ccc(/C=C2/SC(=S)N(CCCC(=O)N3CCN(C)CC3)C2=O)cc1	3	14	4	9	69*	5
O=c1cc2c(=O)oc3cc(O)c(O)oc3c2c(O)c1O	0	83*	1	7	18	18
COc1ccc(NC(=O)COC(=O)/C=C/C(=O)OCC(=O)Nc2ccc(OC)c(Cl)c2)cc1Cl	-8	39	-22	-11	22	56*
COc1ccc(C(=O)Nc2nnc(SCC(=O)NC3CCCC3)s2)c(OC)c1	-26	74*	-25	-25	-115	-115
CC(C)(C)C(=O)N1CCc2cc(-c3csc(N)n3)ccc21	0	67*	-5	24	-15	-29
CCC(=NCc1ccco1)c1c(C(F)(F)F)[nH]n(-c2nc3ccccc3s2)c1=O	2	87*	-13	-29	-50	-374
O=[N+]([O-])c1ccc(-c2cnc(SCc3ccccc3Cl)[nH]2)cc1	0	-34	-12	-19	-240	-185
O=C1Nc2cc(C(=O)NCCN3CCCCCC3)ccc2S/C1=C/c1ccccc1F	-9	0	4	-3	-11	99*
CCOC(=O)N1CCN(C(=O)c2ccc(Cn3c(=S)[nH]c4cc(OCC)c(OCC)cc4c3=O)cc2)CC1	0	37	-1	58*	25	11
CCNC(=O)C1(C)CCN(C(=O)c2c(F)ccc(C)c2F)C1 (configuration not stated)	0	8	9	2	10	9
CN(C)S(=O)(=O)c1ccc(Cl)c(NC(=O)CSc2nc3c(cc2C#N)C(=O)CC(C)(C)C3)c1	-4	13	28	20	17	-15
CC1(C)Cc2c(sc(NC(=O)c3ccc4c(c3)OCCO4)c2C(N)=O)C(C)(C)N1	3	6	8	8	17	18
CCCCCCN1CCN(C2CN(Cc3cn(Cc4ccc(Cl)cc4)nn3)S(=O)(=O)C2)CC1 (configuration not stated)	.	21	.	7	-21	.
